Compounds with a hit are over-represented: about 1% of the library has one in this group of screens.
F-actin modifier = modifiers of F-actin cytoskeleton organization, primary screen, imaging, HUVEC, phalloidin staining, high-content imaging; actives 0.18% (n = 91,000); inhibition, % at 2 µM; AID 836, 2007; HUVEC TNFa F-actin phalloidin imaging;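 active = inhibition above the batch mean plus 3 SD and confirmed as a hit by visual image inspection, cut at about 30% in these data, passing the limit was not always enough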
TNFa cytotox = cytotoxicity in TNFa-stimulated HUVEC, primary screen, cytotoxicity control for VCAM1 expression modulator project, imaging, Hoechst nuclei count | HUVEC TNFalpha-stimulated, Hoechst cell count | cell count reduction, % at 2 µM | actives 0.17% (n = 93,000);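 active = cell count reduction exceeding the screen mean by over 5 SD, scaled to untreated wells per plate, cut at about 78% in these data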;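 also: cells counted after 24 h of TNF alpha exposure following the 1 h pretreatment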
E-sel TNF inh = E-selectin induction blockers in HUVEC – imaging, immunofluorescence, high content, primary screen | HUVEC TNFa-induced E-selectin immunofluorescence | inhibition, % at 2 µM | actives 0.71% (n = 120,000);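 active = inhibition above the batch mean plus 3 SD, and confirmed as a hit on visual image review, cut at about 43% in these data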;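 also: 0% = TNF-stimulated DMSO wells and 100% = unstimulated control wells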
VCAM1 TNFa inh = inhibitors of TNFa-induced VCAM1 expression, primary screen, imaging, HUVEC, TNFa stimulus, immunofluorescence. HUVEC TNFa-induced VCAM-1 immunofluorescence, high-content imaging. inhibition, % at 2 µM. actives 0.48% (n = 95,000). AID 802, 2007;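 active = inhibition above the batch mean plus 3 SD, with images confirmed as a hit by eye, cut at about 37% in these data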;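 also: 0% = TNF-stimulated DMSO wells and 100% = unstimulated control wells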
* = called active by the depositor; . = no result given.

SMILES	F-actin modifier	TNFa cytotox	E-sel TNF inh	VCAM1 TNFa inh
COc1cc(/C=C/C(=O)N2CCCN(C(=O)/C=C/c3cc(OC)c(OC)c(OC)c3)CC2)cc(OC)c1OC	.	.	5	.
CN1CCc2nc(NC(=O)COc3ccc(C#N)cc3)sc2C1	.	.	4	.
COc1ccc(-c2cc(C(F)(F)F)c3c(=O)n(-c4ccccc4)[nH]c3n2)cc1	16	-17	2	13
CCOC(=O)c1[nH]c(C)c(C(=O)N2CCc3ccccc32)c1C	-15	58	16	54*
CCC(C)Oc1cccc(OCCCCN2C(=O)NC(C)(C)C2=O)c1 (stereo not drawn)	100*	.	0	.
O=C1c2oc3ccccc3c(=O)c2C(c2cccc(F)c2)N1CCCO (stereo not drawn)	67*	-10	2	23
NC(=O)CSc1nnc(CCc2nc3ccccc3[nH]2)n1-c1ccccc1	-9	.	-12	-12
Cn1c(=O)[nH]c(=O)c2c1ncn2CCN1CCOCC1	-16	-16	7	-3
CN1CCN(S(=O)(=O)c2cccc(C(=O)Nc3ccccc3N3CCOCC3)c2)CC1	.	.	-5	.
Cc1cc(C)cc(CSCC(=O)N/N=C/c2ccc(OCC(=O)NCc3ccco3)cc2)c1	12	9	48	0
CCOC(=O)c1c(NC(=O)CSc2nnc(C)c(=O)[nH]2)sc(C)c1C	.	.	65*	.
Cc1ccc(SCCC(=O)Nc2ccccc2C(=O)NC(C)C)cc1	.	.	67*	.
CN(C)c1nc(N(C)C)nc(N(C#N)CCOc2ccccc2)n1	8	-3	-1	97*
Clc1cccc(CSc2nnc(-c3sccc3-n3cccc3)o2)c1	.	-7	82*	-3
Oc1c(C(c2ccco2)N2CCN(C(c3ccccc3)c3ccccc3)CC2)sc2ncnn12 (stereo not drawn)	1	8	.	-6
OC(c1ccccn1)c1c[nH]c2ccccc12 (stereo not drawn)	67*	-13	4	5
O=C(CCN1C(=O)C2C3C=CC(C3)C2C1=O)NCC1CCCO1 (stereo not drawn)	69*	-50	.	10
COC(=O)C(/C=N/OCc1ccc([N+](=O)[O-])cc1)NC(=O)c1cccc(Cl)c1 (stereo not drawn)	-15	-16	12	21
CCC(C(=O)N1CCc2cc(OC)c(OC)cc2C1)c1ccccc1 (stereo not drawn)	30	-18	100*	12
COc1ccc2c(c1)C(C)=CC(C)(C)N2S(=O)(=O)c1ccc(C)cc1	.	.	7	.
CCOc1ccc(S(=O)(=O)c2c(C(=O)c3ccccc3)cnc3cc4c(cc23)OCCO4)cc1	.	.	32	.
Clc1ccc(Nc2nc3cccnc3s2)cc1	.	.	72*	.
CCn1c(CC(=O)Nc2ccc(C)cc2)n[nH]c1=S	.	.	-12	.
COc1cccc(CSc2nc3ccccc3cc2C=O)c1	5	31	-34	90*
COc1ccc(N=c2oc3ccc(OC)cc3cc2-c2nc3ccccc3[nH]2)cc1	-12	-1	-4	50*
CCC(=O)N1CCc2cc(Br)cc(S(=O)(=O)NCc3ccco3)c21	.	.	79*	.
COC(=O)c1sccc1NC(=O)c1ccc(C)s1	2	-16	-41	30
